Most compounds without a hit are left out; they make up all but 7.1% or so of the library.
MARV entry inh – inhibitors of Marburg virus binding or entry into cells | Potency, µM (series often up to 49.2 µM), for inactives: at the top dose activity change, negative = inhibition, most hits filed as inhibitors | Marburg virus pseudotype entry/binding inhibition, cell-based | hit rate 6.5% among 18,000 | AID 720532
Lassa entry – blocks Lassa virus binding or cell entry; hit rate 4.1% among 18,000; Potency, µM (doses to about 49.2 µM), without a hit: at the highest dose activity change, negative = inhibition, most hits filed as inhibitors; Lassa virus pseudotyped entry inhibition, cell-based qHTS
Numbers without * were called inactive; ? = inconclusive; ! = not active in a repeat; [ ] = remark or other dose. Calls come from the whole dose curve; tested in HEK293 cells. % is set by controls: 0 for no effect and ±100 for the full control effect; potency is the fitted concentration of half-maximal effect.

SMILES	MARV entry inh	Lassa entry
CC[C@H](C)[C@H](NC(=O)[C@H](CO)NC(=O)[C@H](CC(C)C)NC(=O)[C@H](CO)NC(=O)[C@@H]1CCCN1C(=O)[C@H](CC(N)=O)NC(=O)[C@@H](N)CC(=O)O)C(=O)N[C@@H](CC(=O)O)C(=O)N[C@@H](CC(C)C)C(=O)N[C@H](C(=O)N[C@@H](Cc1ccccc1)C(=O)N[C@@H](Cc1cnc[nH]1)C(=O)N[C@@H](CC(C)C)C(=O)N[C@@H](CC(C)C)C(=O)N[C@@H](CCCNC(=N)N)C(=O)N[C@H](C(=O)N[C@@H](CC(C)C)C(=O)N[C@@H](CC(C)C)C(=O)N[C@@H](CCC(=O)O)C(=O)N[C@@H](CC(C)C)C(=O)N[C@@H](C)C(=O)N[C@@H](CCCNC(=N)N)C(=O)N[C@H](C(=O)N[C@@H](CCC(N)=O)C(=O)N[C@@H](CO)C(=O)N[C@@H](CCC(N)=O)C(=O)N[C@@H](CCCNC(=N)N)C(=O)N[C@@H](CCC(=O)O)C(=O)N[C@@H](CCCNC(=N)N)C(=O)N[C@@H](C)C(=O)N[C@@H](CCC(=O)O)C(=O)N[C@@H](CCC(N)=O)C(=O)N[C@@H](CC(N)=O)C(=O)N[C@@H](CCCNC(=N)N)C(=O)N[C@H](C(=O)N[C@H](C(=O)N[C@@H](Cc1ccccc1)C(=O)N[C@@H](CC(=O)O)C(=O)N[C@@H](CO)C(=O)N[C@H](C(N)=O)C(C)C)[C@@H](C)CC)[C@@H](C)CC)[C@@H](C)O)[C@@H](C)O)[C@@H](C)O	-1.2%	0.9%
C=CCN(C)CCCCCCOc1ccc(C(=O)c2ccc(Br)cc2)c(F)c1	3.98µM*	?
C#Cc1cccc(Nc2ncnc3cc(OCCOC)c(OCCOC)cc23)c1	-4.3%	?
CCn1c(-c2nonc2N)nc2c(C#CCN)ncc(OCCCN)c21	?	15.3%
O=S1(=O)c2cccc(Cl)c2OC[C@H](c2ccccc2)N1Cc1cccc(Cl)c1	?	-17.2%
[O-][n+]1ccccc1SSc1cccc[n+]1[O-]	6.31µM*	3.98µM*
C=C1CCC2[C@](C)(CO)[C@H](O)CC[C@@]2(C)[C@@H]1C/C=C1/C(=O)OC[C@H]1O (some centres undefined)	?	-9.5%
CC(C)N(CCC(=O)c1ccc2ccccc2c1)Cc1ccccc1	?	31.6µM*
CCN(CC)CCNC(=O)COc1ccc(OC)cc1	-23.3%	-3.5%
COc1ccc2cc1Oc1ccc(cc1)C[C@H]1c3cc(c(OC)cc3CCN1C)Oc1c(OC)c(OC)cc3c1[C@H](C2)N(C)CC3	3.55µM*	12.6µM*
CN1C2CCC1CC(C(=O)OC(CO)c1ccccc1)C2 (centres undefined)	6.6%	2.9%
CCCCc1oc2ccc(NS(C)(=O)=O)cc2c1C(=O)c1ccc(OCCCN(CCCC)CCCC)cc1	6.31µM*	12.6µM*
COC(=O)c1ccccc1-c1cc(C)cc2c1OC(CNC(=O)c1ccn(C)n1)C2 (centres undefined)	?	0.4%
C[C@H]1CN(c2ccccc2)C(=O)[C@H]1CC(=O)Nc1ccccc1	23.6%	12.9%
CN1CCN=C(c2ccccc2)c2cc(Cl)ccc21	?	1.1%
N[C@@H](Cc1c[nH]c2ccc(O)cc12)C(=O)O	27.0%	16.6%
COc1cccc2c1C(=O)c1c(O)c3c(c(O)c1C2=O)C[C@](O)(C(C)=O)C[C@H]3O[C@@H]1C[C@H](N)[C@H](O)[C@H](C)O1	?	1µM*
Oc1ccc([C@H]2CNCc3c2ccc(O)c3O)cc1O	6.31µM*	-21.0%
O=C1c2c(O)cc(O)cc2O[C@H](c2ccc(O)c(O)c2)C1O (some centres undefined)	16.1%	-0.1%
COc1ccccc1-c1nc(NCc2cnc(C)cn2)c2ccccc2n1	3.0%	11.9%
CC/C=C\C/C=C\C/C=C\C/C=C\C/C=C\C/C=C\CCC(=O)NCCCC(=O)O	-4.7%	-0.5%
C[C@H]1CC[C@@H]2[C@@H](C)[C@H]3[C@H](C[C@H]4[C@@H]5CC=C6CC(O[C@@H]7O[C@H](CO)[C@H](O)[C@H](O[C@@H]8O[C@H](CO)[C@@H](O)[C@H](O)[C@H]8O)[C@H]7O[C@H]7O[C@@H](C)[C@H](O)[C@@H](O)[C@H]7O)CC[C@]6(C)[C@H]5CC[C@]34C)N2C1 (some centres undefined)	15.8µM*	31.6µM*
C[C@@H]1N[S+](=O)([O-])c2ccc(F)cc2O[C@H]1c1ccccc1	?	9.4%
NC(=NCCc1ccc(I)cc1)SCCCc1cnc[nH]1	22.4µM*	17.8%
COc1cccc([C@@H]2Oc3ccc(OC)cc3C(=O)[C@H]2OC(=O)NCCOc2ccccc2)c1	-10.0%	-3.6%
SMILES	MARV entry inh	Lassa entry
COc1ccc2[nH]cc(CCNc3ncncc3-c3ccccc3CN(C)C)c2c1	?	-14.4%
CC1(OC(=O)c2ccc(Cl)nc2)C(=O)C=C2C=C(c3ccsc3)OC=C2C1=O (centres undefined)	-9.7%	-14.8%
COC(=O)C1=C(C)NC(C)=C(C(=O)OCC(C)=O)C1c1ccccc1[N+](=O)[O-] (centres undefined)	12.6%	?
COc1ccc(CN2CCNCC2)c(OC)c1OC	8.9%[17.8 µM]	-0.3%[17.8 µM]
CCCCCCCCNS(=O)(=O)CCNCCc1ccccc1	-10.5%	4.3%
CCN1C[C@]2(C)CCC(OC)[C@@]34C5C[C@@H]6CC[C@@](O)(C5C(=O)O6)[C@@H](C(O)C23)[C@@H]14 (some centres undefined)	1.9%	2.6%
OCCOCCN1CCN(Cc2cccc(Oc3ccccc3)c2)CC1	-27.9%	-0.5%
CO[C@H]1[C@@H](O)C[C@H](O[C@H]2[C@@H](O)C[C@H](O[C@H]3[C@@H](O)C[C@H](O[C@H]4CC[C@@]5(C)[C@H](CC[C@@H]6[C@@H]5C[C@@H](O)[C@]5(C)[C@@H](C7=CC(=O)OC7)CC[C@]65O)C4)O[C@@H]3C)O[C@@H]2C)O[C@@H]1C	7.08µM*	?
CC1=CCCC2C1(C)CCC(C)C2(C)CC/C(C)=C/C[n+]1cn(C)c2c(N)ncnc21 (centres undefined)	-11.8%	16.0%
CC12C=CC(=O)C=C1CCC1C2=CCC2(C)C1CC[C@@H]2C(=O)CN1CCN(c2cc(N3CCCC3)nc(N3CCCC3)n2)CC1 (some centres undefined)	17.8µM*!	4.1%
O=C(Nc1ccc(Cl)cc1)Nc1ccc(Cl)c(Cl)c1	14.1µM*	12.6µM*
COc1cc2c(cc1O)-c1c(O)c(OC)cc3c1[C@H](C2)N(C)CC3	-28.3%	4.3%
COc1ccc(-c2[nH]ncc2CN2CCOc3c(cc(-c4cccc(OC)n4)cc3OC)C2)cc1	-3.4%	-11.8%
CC(C)(C)c1cc(O)ccc1O	12.6µM*!	14.1µM*!
CN(C)CCOC(c1ccccc1)c1ccccc1 (tested in a mixture with another compound)	-11.0%	-4.3%
COc1ccccc1-c1nccc(NCc2cnc(C)cn2)n1	-26.4%	2.8%
COc1cccc(-c2ccc3ncnc(NC4CCNCC4)c3c2)c1	?	0.2%
O=C(/C=C/c1ccc(O)cc1)c1ccc(O)cc1O	21.7%	8.8%
COC(=O)CCC(=O)OC1(C)C(=O)C=C2C=C(C3CC3)N(CCCOC(C)C)C=C2C1=O (centres undefined)	-20.6%[8.59 µM]	11.1%[8.59 µM]
CN(C)CCOC(c1ccccc1)c1ccccc1	28.2µM*!	?
COc1ccccc1O	23.6%[107 µM]	-13.3%[107 µM]

Assay outcomes: PubChem, National Center for Advancing Translational Sciences (NCATS)
